# Screening data (PubChem)
# Hits are enriched below; roughly 11% of the tested compounds scored in any of these assays.
# Pf growth 48h – inhibits P. falciparum growth in the first generation, 48 h. 310,000 compounds, 5.9% hits. Potency, µM (top dose mostly 28.7 µM), for inactives: at the highest dose activity change, negative = inhibition, hits mostly inhibitors. P. falciparum luciferase growth in erythrocytes, 48 h; further: on the % scale 0 is the no-effect control and ±100 the full control effect
#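 Parasite viability was followed by luminescence of a genomically integrated firefly luciferase. Cultures held 0.1% parasitemia at 2% hematocrit (final), incubated under 5% CO2 at 37 C.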
# NS1 function inh – inhibitors of influenza NS1 protein function; 270,000 compounds, 0.4% hits; Potency, µM (series often up to 46.1 µM), for inactives: at the top dose activity, positive = more growth; calls by dose curve; further: actives are rising curves; nearly all actives have a fitted effect of over 50% in size
#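 In this qHTS, NS1 from influenza A is expressed in budding yeast, where it slows growth. Cells are switched from glucose to 2% galactose medium (pH 6.0, -URA), treated with compound, and growth recovery is read at OD600.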
# HCV inh – blocks hepatitis C virus; Huh7.5.1 HCVcc-Cre infection, luciferase reporter, 44 h; 340,000 compounds, 3.4% hits; Potency, µM (titrated, usually from 41.8 µM), inactives show at the top dose activity change, negative = inhibition, hits mostly inhibitors; further: on the % scale 0 is the no-effect control and ±100 the full control effect
#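 1,000 cells/well; 4 h culture; + compound; + HCVcc-Cre (~0.5 moi); 44 h; luciferase substrate, RT 15 min; read 15 sec.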
# VACV Venus inh – inhibitors of vaccinia virus (Venus reporter) | Potency, µM (highest dose often 36.5 µM), for the others: at the highest dose activity change, negative = inhibition, actives largely listed as inhibitors | 330,000 compounds, 0.46% hits | AID 720580 | Vaccinia virus Venus reporter expression, fluorescence; calls by dose curve; tested in A549 cells; further: on the % scale 0 is the no-effect control and ±100 the full control effect; nearly all actives have a fitted effect of over 30% in size
# Pf growth 96h – P. falciparum growth inhibition at 96 hour, primary screen for plastid delayed-death inhibitors. P. falciparum luciferase reporter growth, 96 h. Potency, µM (top dose mostly 28.7 µM), for inactives: top-dose activity change, negative = inhibition, most hits filed as inhibitors. 320,000 compounds, 6.9% hits. AID 504834; further: on the % scale 0 is the no-effect control and ±100 the full control effect
#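 Infected RBCs, 2% Hct / 0.05% parasitemia final; luciferase-reporter P. falciparum; cpd 96 h, 37 C, 5% CO2; luciferase detection reagent; luminescence.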
# VACV mCherry inh – vaccinia inhibition (mCherry reporter). AID 720579. Potency, µM (highest dose often 36.5 µM), inactives show at the top dose activity change, negative = inhibition, usual class: inhibitors. Vaccinia virus mCherry reporter infection, fluorescence. 310,000 compounds, 0.63% hits; calls by dose curve; tested in A549 cells; further: on the % scale 0 is the no-effect control and ±100 the full control effect; nearly all actives have a fitted effect of over 35% in size
# Starred values were filed as active, the others as inactive; i = inactive; ? = inconclusive; / = not tested or not shown; [ ] = dose if it differs, or a comment. Unless noted, the call rests on the fitted dose curve; in most records, active means well fitted inhibition curve with a large enough effect; inconclusive means small, poorly fitted or top-dose-only effect, or another doubt; inactive means no such curve, though single readings can be large or run the other way. Potency means the concentration at half of the fitted maximal effect.
SMILES,Pf growth 48h,NS1 function inh,HCV inh,VACV Venus inh,Pf growth 96h,VACV mCherry inh
CCN(CC)CCC(c1cc(OC)c(OC)c(OC)c1)c1c(O)cc(OC)cc1OC (stereo not given),3.29µM*,-3.0%,4.6%,-9.6%,2.94µM*,i
Cc1ccc(-c2c[n+](CC(=O)N3c4ccccc4Sc4ccccc43)c3n2CCC3)cc1,3.7µM*,13.4%,7.5%,-25.5%,?,-6.5%
COc1ccc(CNC(=O)CSc2n[nH]c(-c3ccc(OC)cc3)n2)cc1,/,/,/,-29.3%,/,?
Cn1cc([N+](=O)[O-])c(C(=O)N/N=C/c2ccccc2)n1,8.0%,-6.2%,8.4%,-5.3%,-9.5%,-2.7%
Cc1c(C#N)c(NC(=O)CCl)n(Cc2cccs2)c1C,10.4µM*,/,?,/,3.29µM*,/
O=C(NNc1nc2ccc(F)cc2s1)c1cccc(F)c1,?,/,?,-24.8%,?,?
CC(C)N(C(=O)[C@H]1CC(CC(=O)NCCC2=CCCCC2)C(=O)N2CCc3c([nH]c4ccccc34)[C@]12C)C(C)C (stereo not given in full),/,/,0.562µM*,-11.3%,/,-12.0%
O=C(NC1CCCCCC1)c1ccc(Br)o1,40.0%,-16.5%,4.4%,4.7%,37.5%,-6.9%
COc1ccccc1[C@@]1(C)ON(c2ccccc2C(F)(F)F)C1=O,1.47µM*,/,3.16µM*,?,1.04µM*,?
COc1ccc(NC(=S)NC(NC(=O)CCl)C(Cl)(Cl)Cl)c([N+](=O)[O-])c1 (stereo not given),-27.5%,-3.9%,?,-19.8%,21.8%,-13.6%
C=CCn1c2ccccc2c2nnc(SCC(=O)Nc3cc(C)on3)nc21,/,0.9%,?,-27.2%,-19.8%,/
COc1cc(/C=N/O)ccc1OCc1ccc(Cl)cc1,245.0%,-31.3%,/,/,19.0%,/
CCc1ccc2[nH]c(=O)c(CN(CCN(CC)CC)C(=O)NC3CCCCC3)cc2c1,?,-2.2%,-22.4%,-16.2%,-2.0%,/
COc1cc2c3nnc(-c4ccc(F)cc4)c-3cn(Cc3cccc(F)c3)c2cc1OC,0.586µM*,/,?,/,1.04µM*,/
Cc1cc(C)nc(SCc2nnc(SCC(=O)N3CCCc4ccccc43)o2)n1,-20.9%,-13.5%,?,-11.9%,1.47µM*,-19.4%
CCc1cc2c(=O)c(-c3nc4ccccc4[nH]3)coc2c(CN2CCCCC2C)c1O (stereo not given),1.47µM*,5.8%,?,-2.8%[7.34 µM],0.738µM*,-15.5%[7.34 µM]
COC(=O)c1nn(-c2ccc(OC)cc2)c(=O)cc1O,39.8%,/,9.7%,4.3%,-13.0%,-3.8%
CC1=CC(c2ccc(Cl)cc2)n2ncnc2N1 (stereo not given),/,/,0.891µM*,-3.6%,/,i
COc1cc(NC(=O)CN2C(=O)COc3ccc(S(=O)(=O)N4CCCCC4)cc32)cc(OC)c1,?,-2.7%,16.9%,-8.6%,10.4µM*,-28.9%
Cc1onc(-c2c(F)cccc2Cl)c1C(=O)N=C(N)N1CC(C)OC(C)C1 (stereo not given),?,2.6%,7.8%,-10.2%,10.4µM*,i
CC(C)OCCCNC(=O)c1ccc2c(=O)n(Cc3ccc4c(c3)OCO4)c(=S)[nH]c2c1,23.8%,/,7.5%,4.0%,26.8%,-2.1%
COC(=O)c1sccc1NC(=O)CC1C(=O)NCCN1C(=O)c1c(F)cccc1Cl (stereo not given),1.8%,-0.3%,?,-10.5%,0.0%,-12.4%
Nc1nc(Nc2ccc(Cl)cc2Cl)nc(C(F)(F)F)n1,87.9%,-1.4%,-20.3%,?,-26.1%,/
COc1ccc(/C=N/NC(=O)CCn2nnc3ccccc32)cc1,1.5%,-0.9%,-1.8%,/,22.0%,/
Cc1nn(Cc2ccccc2)c(N)c1C#N,15.3%,-5.9%,-1.7%,-18.9%,11.7µM*,/
Cc1cc(Cl)c(OCCCCNC(C)(C)C)c(Br)c1,-16.8%,-14.8%,10µM*,/,59.6%,/
COC(=O)[C@@]1(C)[C@H]2C(=O)N(C)C(=O)[C@H]2[C@H]2CN=C(SCc3ccc(Cl)cc3)N21,/,/,4.47µM*,-28.3%,/,-0.1%
CCN(CC)S(=O)(=O)c1ccc2c(c1)N(CC(=O)Nc1cccc(C(C)=O)c1)C(=O)CO2,/,/,/,0.3%,/,-5.6%
COc1ccc(CN(C)CC(=O)Nc2cc3oc4ccccc4c3cc2OC)c(OC)c1,?,-16.5%,?,-28.1%,9.28µM*,-12.7%
Cc1ccc(NC(=O)CSc2nnc(NC(=O)c3ccco3)s2)cc1,72.7%,5.2%,-9.1%,/,98.3%,/
